The values that follow come from PubChem BioAssay (NCI).

What all share (assay): NCI-60 one-dose screen, 48 h (100 = growth as untreated, 0 = no growth, -100 = all killed)
Assay [1] relates to NCI-H226 lung. The conditions noted are these: 10 µM.
Assay [2] relates to HOP-62 NSCLC. To be noted: 10 µM.
Assay [3] has as its system NCI-H460 lung. To be noted: 10 µM.
The test system of assay [4] is A549/ATCC NSCLC. To be noted: 10 µM.
Assay [5] concerns DU-145 prostate. To be noted: 10 µM.
The test system of assay [6] is SF-268 CNS. To be noted: 10 µM.
In assay [7] the test system is SF-295 CNS. The conditions noted are these: 10 µM.
For assay [8], the system named is SF-539 CNS. To be noted: 10 µM.
For assay [9], the system named is UACC-257 melanoma. To be noted: 10 µM.
For assay [10], the system named is M14 melanoma. The conditions noted are these: 10 µM.
Assay [11] concerns HCT-15 colon. To be noted: 10 µM.
Assay [12] relates to HT29 colon. To be noted: 10 µM.
Assay [13] relates to SNB-75 CNS. The conditions noted are these: 10 µM.
The test system of assay [14] is SNB-19 CNS. To be noted: 10 µM.
The subject of assay [15] is U251 CNS. To be noted: 10 µM.
The test system of assay [16] is SK-MEL-5 melanoma. The conditions noted are these: 10 µM.
Assay [17] has as its system UACC-62 melanoma. To be noted: 10 µM.
In assay [18] the test system is SK-MEL-28 melanoma. To be noted: 10 µM.
Assay [19] deals with SK-MEL-2 melanoma. The conditions noted are these: 10 µM.
Assay [20] concerns HL-60(TB) leukemia. The conditions noted are these: 10 µM unless noted.

Molecules are shown by their SMILES. Where “and” joins values, the source holds several entries; their conditions need not be identical. Equal values may be shown once. Compounds without any hit were thinned out: in the full panel of roughly 83,000, 20% have a hit.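 Percent growth is the endpoint: 0 to 100 indicates growth inhibition (40 means 60% inhibition), 0 means no net growth, and negative values indicate cell death.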 Calls of active or inactive are those of the source. The calls were made as follows: active = growth percent below 10; inactive = the rest.

Consider `CC(C)N=C([Se])NC(=O)c1cccs1`, for which the growth in assay [1] was 64.6% (inactive); in assay [2], -2.97% (active); in [3], 0.572% (active); in assay [4], 17.6% (inactive); in assay [5] it was -14.3% (active); in assay [6], 59.4% (inactive). Also, the growth is -14% (active) in assay [7]; -63.3% (active) in assay [8]; 39.3% (inactive) in [9]; 8.28% (active) in assay [10]; 34.9% (inactive) in assay [11]; 27.9% (inactive) in [12]. The growth in assay [13] was -28.6% (active); in [14] it was 4.61% (active); in assay [15], 12.2% (inactive); in assay [16], -59.7% (active); in assay [17], 27.5% (inactive); in [18], 60.2% (inactive). Also, the growth is -57.7% (active) in assay [19] and 56% (inactive) in [20].

As to `C[C@H]1[C@H](OC(=O)CCC(=O)N(CCCc2cn(-c3ccc(CN4CCOCC4)cc3)nn2)CCNc2ccnc3cc(Cl)ccc23)O[C@@H]2OC3(C)CC[C@H]4[C@H](C)CC[C@@H]1[C@@]24OO3`, the growth in [1] was 54.1% (inactive); in [2], 56.4% (inactive); in [3], 7.93% (active); in assay [4] it was 36% (inactive); in assay [5] it was 49.7% (inactive); in assay [6], 50.1% (inactive). Further, the growth in assay [7] is -2.37% (active); in assay [8] it was -73% (active); in [9], -69.8% (active); in assay [10] it was -66.3% (active); in assay [11], 8.55% (active); in assay [12] it was -12.5% (active). Moreover, the growth was 38.7% (inactive) in assay [13]; 50.9% (inactive) in assay [14]; 13.3% (inactive) in assay [15]; -90% (active) in assay [16]; 16.6% (inactive) in [17]; -69.3% (active) in [18]. Further, the growth in [19] was 44.2% (inactive); in assay [20] it was -47% (active).

`O=C(/C=C/c1ccc(F)cc1)c1nc2ccccc2n1Cc1ccc(Br)cc1`: the growth in [1] is -66.2% (active); in assay [2] it was -68.6% (active); in assay [3], -59.4% (active); in [4], 1.63% (active); in assay [5] it was -42.2% (active); in assay [6], -4.4% (active). Also, the growth in assay [7] was -87.5% (active); in [8], -92.5% (active); in [9], -17.4% (active); in assay [10], -57.7% (active); in [11], -73.9% (active); in assay [12], -33.2% (active). Further, the growth was 44.5% (inactive) in assay [13]; -63.7% (active) in assay [14]; -91.8% (active) in [15]; -76.2% (active) in assay [16]; -84% (active) in assay [17]; -58.4% (active) in assay [18]. In addition, the growth was -61.3% (active) in assay [19] and -21.8% (active) in assay [20].

Take `Cc1cc(C)cc(Oc2cccc(-c3c(C)nnn3C3CCN(CCN(C)C)CC3)n2)c1`: the growth in assay [20] was -37% (active).

For the molecule `COc1ccc(NC(=O)Cn2c3c(sc2=O)[C@H]2[C@@H](O)[C@@H](O)[C@H](O)[C@@H]2CS3)cc1`, the growth in assay [20] was 98.1% (inactive).

As for `Cc1ccc(-c2cc(-c3cc4ccccc4nc3Cl)[nH]c(=S)n2)cc1`, in assay [20], the growth was 11.6% (inactive).

With `Nc1cccc(SCc2cc3ccccc3[nH]c2=O)c1`, the growth in [20] is 42.2% (inactive).

Turning to `Cn1cc(-c2cc(N)n3nc(-c4c[nH]c5ccccc45)cc3n2)c2cc(Br)cnc21`, in [20], the growth is -66.7% (active).

Consider `O=C(CNc1nc(-c2ccccc2)cs1)Nc1ccc(Br)cc1`, for which, in assay [20], the growth is -40.4% (active).

Consider `COc1ccc(-n2c(NC(=O)N3CCN(C)CC3)c(C#N)c3ccccc32)cc1`, for which, in [20], the growth is 74.2% (inactive).

For the molecule `COc1cc(/C=C/C(=O)c2ccc(S(=O)(=O)NCCNc3nc(Nc4ccc(F)cc4)nc(N(C)C)n3)cc2)cc(OC)c1OC`, the growth in [20] is -4.97% (active).

Take `O=C(CCl)Nc1ccc(C(=O)/C=C/c2cc3ccccc3nc2Cl)cc1`: the growth in [20] was -17.4% (active) and 30.5% (inactive).

Regarding `Cc1ccc(S(=O)(=O)c2nc(S(=O)(=O)c3ccc(C)cc3)c(Cl)s2)cc1`, in assay [20], the growth was 15.9% (inactive).

For the molecule `c1ccc(-c2csc(Nc3cccc(Nc4nc(-c5ccccc5)cs4)c3)n2)cc1`, the growth in assay [20] is 65.9% (inactive).

In the case of `N#Cc1ccc(C(=O)CSc2nc3c(c(Nc4ccc(S(N)(=O)=O)cc4)n2)CCC3)cc1`, the growth in [20] is 101% (inactive).

In the case of `Cc1ccc(/C(CSc2nnc(-c3c[nH]c4ccccc34)n2-c2ccccc2)=N/O)cc1`, the growth in [20] is -13.8% (active).

Consider `Cc1ccc(/C=C/C(=O)c2ccc(NC(=O)CSc3nnc(-c4c[nH]c5ccccc45)n3-c3ccccc3)cc2)c(C)c1`, for which, in assay [20], the growth is 79.6% (inactive).

Regarding `CS(=O)(=O)Nc1cccc(-n2cnc3cc(-c4ccc(O)cc4)ccc32)c1`, the growth in [20] is 7.73% (active).

For the molecule `COc1cc(C=O)ccc1Oc1nc(Nc2ccc(F)cc2)nc(N(C)C)n1`, the growth in assay [20] is 65.2% (inactive) and 70.8% (inactive).

Turning to `Cc1ccc(-c2nc(C#N)c(S(=O)(=O)N3CCN(S(C)(=O)=O)CC3)o2)cc1`, the growth in [20] was 2.43% (active).

For the molecule `O=C(CSc1nc2ccccc2c(=O)n1-c1ccc(Cl)cc1)Nc1ccc(-c2nc3ccccc3[nH]2)cc1`, the growth in assay [20] was 44.4% (inactive).

In the case of `O=C1N/C(=N\c2nccs2)S/C1=C\c1cccs1`, in assay [20], the growth was 25.1% (inactive).

As to `CC(=O)c1cc(C(=O)c2ccccc2)n2c1ccc1ccccc12`, the growth in assay [20] is 94.7% (inactive).

On to `COc1ccc(-c2ccnc(SCc3cc4cc(OC)ccc4[nH]c3=O)n2)cc1`, for which the growth in assay [20] was -8.43% (active).

With `O=S(=O)(Nc1ncccn1)c1ccc(-n2c(-c3ccccc3)nc(-c3ccccc3)c2-c2ccccc2)cc1`, the growth in assay [20] was 95.5% (inactive).

For `NS(=O)(=O)c1ccc(N=Nc2c(O)n(CC(=O)Nc3ccccc3Cl)c3ccccc23)cc1`, the growth in assay [20] is 45.8% (inactive).

On to `Cc1ccc(-c2cc(C(=O)N=Nc3c(O)[nH]c4ccc(Br)cc34)c3ccccc3n2)cc1`, for which the growth in assay [20] is 15.8% (inactive).

As for `COC(=O)CNC(=O)COc1c(OC)c(OC)cc2oc(-c3cccc(C(=O)Nc4ccc(Cl)cc4)c3)cc(=O)c12`, in assay [20], the growth was 101% (inactive).

For `CC(=O)Nc1cccc(-n2c(COc3ccc(I)cc3)nc3ccccc32)c1`, the growth in assay [20] was 116% (inactive) and 92.8% (inactive).

In the case of `Cc1ccc(C(=O)CSc2nnc(-c3c[nH]c4ccccc34)n2-c2ccccc2)cc1`, the growth in assay [20] was 43.3% (inactive).

As to `Cc1ccc2nc(NC(=O)Nc3cccc(Cl)c3)sc2c1`, the growth in assay [20] is 95.7% (inactive).

Regarding `COc1ccc2[nH]cc(-c3cc4nc(-c5cn(C)c6ncccc56)cc(N)n4n3)c2c1`, the growth in [20] was -35.4% (active).

As for `CS(=O)(=O)c1ccc(-n2nc(C(=O)NCc3ccccc3)cc2-c2ccc(Cl)cc2)cc1`, in assay [20], the growth is 83% (inactive).

For `O=C(Nc1ccc(-c2ccc3c(c2)NC(=O)/C3=C\c2ccc[nH]2)cc1)Nc1cccc(Cl)c1`, in assay [20], the growth is 10.6% (inactive).

Take `COc1ccc(-c2ccnc(SCc3cc4ccccc4[nH]c3=O)n2)cc1OC`: in assay [20], the growth is 87% (inactive).

For `O=C(c1ccccc1)n1ccc(-c2cc3cc(Br)ccc3oc2=O)n1`, the growth in assay [20] was -13.5% (active).

Take `Nc1nnc(-c2c[nH]c3ccc(Br)cc23)c(-c2c[nH]c3ncc(Br)cc23)n1`: the growth in assay [20] was 23.1% (inactive).

In the case of `Fc1ccccc1CNc1nc(SCCN2CCOCC2)nc2c1cnn2CC(Cl)c1ccc(Br)cc1` (stereo unspecified), in assay [20], the growth is -22.8% (active).

As to `Cc1cc(C)cc(C(=O)Nc2cccc(-c3cn(-c4ccc(S(N)(=O)=O)cc4)nn3)c2)c1`, the growth in assay [20] is 75.8% (inactive).

Regarding `COc1cccc(-c2ccc(/C=N/NC(=O)c3[nH]c4ccc(Br)cc4c3-c3ccccc3)o2)c1`, in assay [20], the growth was -38.4% (active).

For the molecule `c1n[nH]cc1-c1nc2ccc3[nH]ncc3c2c2c1CC1(CC2)COC1`, the growth in [20] is 29.1% (inactive).

With `COc1cc(C2CC(c3ccc(Cl)cc3)=Nc3c(N)nc(N)nc3N2)ccc1Oc1nc(Nc2ccc(F)cc2)nc(N(C)C)n1` (stereo unspecified), the growth in [20] is 16.3% (inactive).

`Cc1ccc(/C=C/C(=O)c2ccc(S(=O)(=O)NCCNc3nc(N(C)C)nc(N4CCOCC4)n3)cc2)cc1`: the growth in [20] is 30.7% (inactive).

In the case of `COc1ccc([C@H]2C(C(=O)c3ccc(Cl)cc3)C3(N[C@@H]2c2ccccc2)C(=O)Nc2ccccc23)cc1` (stereo partly specified), the growth in [20] was 29.2% (inactive).
